AmpC inh detg – inhibitors of E. coli AmpC beta-lactamase with detergent. P00811. AmpC hydrolysis of nitrocefin, absorbance 480 nm, 0.01% Triton. Potency, µM (series often up to 114 µM), for the others: at the top dose activity change, negative = inhibition, hits mostly inhibitors. 370,000 compounds, 0.041% hits. AID 485294;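 also: potency is read from the fitted curve at half-maximal effect; 0% = no-compound wells and -100% = no-enzyme wells; nearly all actives have a fitted effect of over 25% in size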
Target sequence (P00811 whole entry, looked up): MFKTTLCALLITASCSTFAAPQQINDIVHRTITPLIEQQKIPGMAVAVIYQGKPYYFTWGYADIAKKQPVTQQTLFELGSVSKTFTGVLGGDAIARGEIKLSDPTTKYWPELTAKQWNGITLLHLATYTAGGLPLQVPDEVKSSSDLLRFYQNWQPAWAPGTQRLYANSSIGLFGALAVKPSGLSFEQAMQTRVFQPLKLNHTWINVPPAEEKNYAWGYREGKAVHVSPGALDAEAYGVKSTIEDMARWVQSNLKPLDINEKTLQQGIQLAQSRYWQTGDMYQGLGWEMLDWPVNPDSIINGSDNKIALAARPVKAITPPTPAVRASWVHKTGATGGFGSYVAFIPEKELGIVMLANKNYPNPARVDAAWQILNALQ
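20 mM phosphate pH 7.0 + 0.01% (detergent screen) or 0.0001% Triton X-100; 5.3 nM AmpC reagent; cpd preinc 15 min RT; nitrocefin (800 uM stock) to start; A480 q20 s × 4 min; Activity was normalised to no-enzyme and no-compound control wells.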
FMDV inh – antivirals against foot and mouth disease virus; FMDV antiviral cell-based qHTS; 410,000 compounds, 1.2% hits; Potency, µM (series often up to 57.9 µM), inactives show at the top dose activity change, negative = inhibition, actives largely listed as inhibitors; calls by dose curve; tested in HEK293T cells; also: read-out not given here; potency is read from the fitted curve at half-maximal effect; nearly all actives have a fitted effect of over 45% in size
AmpC inh no detg – inhibitors of E. coli AmpC beta-lactamase without detergent; 330,000 compounds, 0.52% hits; P00811; AmpC nitrocefin hydrolysis, absorbance 480 nm, 0.0001% Triton; Potency, µM (series often up to 57.1 µM), for inactives: top-dose activity change, negative = inhibition, hits mostly inhibitors;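 also: potency is read from the fitted curve at half-maximal effect; plate controls were no compound for no effect and no enzyme for full effect; nearly all actives have a fitted effect of over 20% in size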
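AmpC (5.3 nM in the dispensed reagent) in 20 mM phosphate pH 7.0 with 0.01% (detergent screen) or 0.0001% Triton X-100 was preincubated with compounds for 15 min at room temperature. Nitrocefin was then added from an 800 uM solution, and hydrolysis was followed at 480 nm.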
HCV inhibitor – HCV inhibition | Huh7.5.1 HCVcc-Cre infection, luciferase reporter, 44 h | Potency, µM (doses to about 41.8 µM), for inactives: top-dose activity change, negative = inhibition, usual class: inhibitors | 340,000 compounds, 3.4% hits; also: potency is read from the fitted curve at half-maximal effect
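After 44 h co-culture of compound, cells and HCVcc-Cre (~0.5 moi), substrate is added for 15 min at room temperature and luciferase measured over 15 sec. Cells were seeded at 1,000/well and pre-cultured 4 h.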
HCMV inh – human cytomegalovirus inhibition; HFF cells, HCMV-luciferase reporter, 72 h; hits give low values; activity change, negative = inhibition, % at 57.5 µM; 410,000 compounds, 4.5% hits; in the data active = activity change below about -60%; inconclusive = no clear call, values can overlap the other calls; inactive = above about -39%
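After 16 h attachment at 37C, HFF cells received test compound and HCMV-luciferase (1 PFU/cell); reporter luminescence read 72 h later, data normalized against buffer-only and known inhibitor Salinomycin.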
* marks the source's active call; other numbers are inactive results; ? = inconclusive; . = no result given; ! = not confirmed by another sample; [ ] = remark or other dose. Rows were chosen to be rich in hits. Some 7.3% of all compounds tested hit in one or more screens of this group. Unless noted, calls follow the shape of the dose curve; as a rule, active = well fitted curve in the direction sought with a large enough effect; inconclusive = small, poorly fitted or top-dose-only effect, or another doubt; inactive = no such curve, though single readings can be large; an effect the other way counts as inactive or inconclusive. Unless noted, % is scaled to controls: 0 for no effect and ±100 for the full control effect.

SMILES	AmpC inh detg	FMDV inh	AmpC inh no detg	HCV inhibitor	HCMV inh
CN1C(=O)CC(c2ccccc2)Nc2ccccc21 (stereo unspecified)	5.4%	12.9%	-3.1%	4.6%	57.3
CC(=O)Nc1ccc(-c2cc(C(=O)O)c3cc4ccccc4cc3n2)cc1	.	9.9%	.	.	8.4
C=CC(=O)Nc1cccc(Oc2cc(Cl)nc3[nH]ccc23)c1	.	?	-23.0%	?	-17.5
C[C@@H]1CN([C@H](C)CO)C(=O)c2cc(/C=C/c3ccccc3)cnc2O[C@H]1CN(C)C(=O)NC1CCCCC1	.	-26.0%	.	.	14.4
O=C(c1cccc(Cn2cccn2)c1)N1CCC(n2c(C3CCCO3)nc3cc(C(F)(F)F)ccc32)CC1 (stereo unspecified)	.	-6.5%	.	.	.
COc1ccc(CCNC2=C(Cl)C(=O)N(CCc3ccc(OC)c(OC)c3)C2=O)cc1OC	-6.1%	10µM*	84.5%	2.51µM*	44.0
COc1ccc(CCNC(=O)CN2C(=O)COc3ccc(S(=O)(=O)N4CCCC4)cc32)c(OC)c1	-18.6%	3.4%	16.0%	?	-62.5*!
Cc1cccc(NC(=O)CSc2nc3ccc(NC(=O)COc4ccccc4C)cc3s2)c1	13.7%	0.0%	.	.	-22.9
CS(=O)(=O)Nc1cccc(-c2cc(NCc3cccs3)ncn2)c1	.	8.3%	.	.	.
O=C(c1ccc2c(c1)CCO2)N1CC2ON=C(c3c(F)cccc3Cl)C2C1 (stereo unspecified)	.	.	.	.	14.5
Cc1onc(-c2ccccc2Cl)c1C(=O)c1ccccc1	-4.0%	?	-23.1%	18.8%	2.4
CCCCN(CCCNc1ncnc2nc[nH]c12)c1ccccc1	-5.6%	-21.1%	-18.8%	?	-6.4
Cc1ccc(OCc2nnc(SCC(=O)c3cccc([N+](=O)[O-])c3)n2C)cc1	-6.5%	0.0%	-29.7%	8.91µM*	-22.4
COc1ccc2cc(-c3cc(C(=O)O)c4ccccc4n3)ccc2c1	8.2%	10µM*	-2.4%	18.0%	-60.8*
Cc1ccc(NC(=O)CN2C(=O)COc3ccc(S(=O)(=O)N4CCCCCC4)cc32)cc1Cl	19.5%	-18.7%	.	.	-83.7*
C[C@H]1CN([C@@H](C)CO)S(=O)(=O)c2ccc(/C=C/c3ccccc3)cc2O[C@H]1CN(C)C(=O)NC1CCCCC1	.	-2.3%	.	.	-62.6*
C[C@H]1CN([C@@H](C)CO)S(=O)(=O)c2ccc(Br)cc2O[C@H]1CN(C)Cc1ccccc1	.	?	.	.	11.5
COc1ccc(N/N=C(\C#N)C(N)=O)cc1	-5.6%	23.9%	-6.5%	4.8%	36.1
COc1ccc(-n2ncc(C(C)NS(=O)(=O)c3cc(C)sc3C)c2C)cc1 (stereo unspecified)	.	-1.7%	.	.	-26.5
CCOC(=O)c1cnc(-c2ccccc2)nc1-c1ccccc1	-2.6%	-9.3%	12.6%	-12.3%	-102.1*
COCCn1c(=NC(=O)c2ccc3c(c2)OCCO3)sc2cc(C(=O)OC)ccc21	19.7%	0.0%	.	.	67.2
COc1ccc(CCN(C)C(=O)c2cc(-c3ccccc3)nc3ccc(C)cc23)cc1OC	1.4%	18.5%	-30.5%	?	33.1
Cc1cccc(NC(=O)CSc2nc3ccccc3nc2N2CCCCC2)c1C	15.0%	-23.4%	.	.	5.8
COC(=O)C1CCN(C(=O)COc2ccc(N(C)S(=O)(=O)c3ccc(C)cc3)cc2)CC1	-1.6%	-6.7%	129.2%	9.5%	5.8
COc1ccc2c(c1)c(CC(=O)NCc1cc([N+](=O)[O-])ccc1O)c(C)n2C(=O)c1ccc(Cl)cc1	7.1%	39.8µM*	-38.4%	?	.
SMILES	AmpC inh detg	FMDV inh	AmpC inh no detg	HCV inhibitor	HCMV inh
Cc1ccccc1NS(=O)(=O)c1cc(C(=O)NCCC2=CCCCC2)ccc1C	?	.	10µM*	?	?
CC(=O)c1c(-c2ccccc2)c2cc(Cl)ccc2[nH]c1=O	?	2.6%	-23.0%	2.4%	-62.8*
COc1ccc(C(=O)Nc2ccc(NC(C)=O)cc2)cc1S(=O)(=O)N1CCCC1	-2.9%	1.3%	-17.9%	-1.8%	0.8
COc1cccc(-c2cnc(C(O)c3ccc(C(C)(C)C)cc3)[nH]2)c1 (stereo unspecified)	.	17.5%	.	.	.
Cn1c(SCCCC(=O)c2ccc(F)cc2)nnc1-c1ccncc1	-11.3%	?	7.1%	-23.1%	-33.3
CCOC(=O)C1CCCN(C(=O)C2CCN(Cc3nc(-c4ccc(Cl)cc4)oc3C)CC2)C1 (stereo unspecified)	.	?	.	11.2µM*	-24.7
COC(=O)c1cc(OC)c(OC)cc1NC(=O)c1csc(C)c1	0.2%	-19.0%	-21.9%	-12.9%	-67.3*
Cc1cc(-c2ccccc2)nc(SCC(=O)c2cccc([N+](=O)[O-])c2)n1	0.6%	?	-26.5%	12.6µM*	7.6
COc1ccc(/C=C(\C#N)C(=O)NC(C)c2ccccc2)cc1O (stereo unspecified)	-10.1%	-3.4%	-18.7%	0.1%	?
COc1ccc(-n2c(-c3ccco3)nc3c(cnn3-c3ccc(C)cc3)c2=O)cc1	9.2%	39.8µM*!	43.0%	?	-4.9
CCOC(=O)c1ccc(N2C(=O)c3n[nH]c(-c4ccco4)c3C2c2ccc(F)cc2)cc1 (stereo unspecified)	10.4%	?	.	.	-88.5*
CC(C)CNc1ncnc2c1ncn2[C@H]1CN(Cc2ccc3c(c2)OCO3)C[C@@H](CO)O1	.	-23.8%	.	.	-66.2*
O=C(NC1CCCC1)c1cc(COc2ccc3ncccc3c2)on1	-2.1%	?	-0.9%	3.55µM*	.
COc1ccccc1NS(=O)(=O)c1ccc(NC(=O)c2ccncc2)cc1	-6.8%	0.0%	-39.6%	?	-22.0
COc1ccc(/C=C/C(=O)Nc2cccc(F)c2)cc1S(=O)(=O)N1CCOCC1	-9.8%	35.5µM*	37.9%	10µM*	?
COc1ccccc1CN(Cc1nc2ccccc2c(=O)[nH]1)S(=O)(=O)c1ccc2ccccc2c1	?	.	-6.8%	35.5µM*	-16.8
CC(NC(=O)/C(C#N)=C/c1ccc([N+](=O)[O-])o1)c1ccccc1 (stereo unspecified)	-9.7%	28.2µM*	-38.6%	?	-101.4*
C[C@H](NC(=O)C1CCN(S(=O)(=O)c2ccccc2)CC1)C(=O)NCc1cccc(C(F)(F)F)c1	2.8%	-21.7%	114.3%	-27.9%	-6.1
CCCCCNC(=O)c1ccc2c(=O)n(CCc3ccccc3)c(=O)[nH]c2c1	4.1%	5.2%	.	.	0.0
COc1cc2oc(=O)cc(CN3CCN(c4ccccc4F)CC3)c2cc1Cl	.	-14.3%	.	.	-4.0
COCCCNC(=O)c1cc2c(-c3cccc(OC)c3)nn(C)c2s1	-1.6%	-0.8%	96.3%	-55.6%	-9.9

Screening results as filed in PubChem.
